# High-throughput results from PubChem.
# AmpC inh detg – AmpC beta-lactamase inhibition with detergent present; Potency, µM (top dose mostly 114 µM), for inactives: at the top dose activity change, negative = inhibition, usual class: inhibitors; 370,000 tested, 0.041% active; P00811; AmpC hydrolysis of nitrocefin, absorbance 480 nm, 0.01% Triton; AID 485294;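 further: 0% = no-compound wells and -100% = no-enzyme wells; nearly all actives have a fitted effect of over 25% in size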
# Target sequence (P00811 whole entry, looked up): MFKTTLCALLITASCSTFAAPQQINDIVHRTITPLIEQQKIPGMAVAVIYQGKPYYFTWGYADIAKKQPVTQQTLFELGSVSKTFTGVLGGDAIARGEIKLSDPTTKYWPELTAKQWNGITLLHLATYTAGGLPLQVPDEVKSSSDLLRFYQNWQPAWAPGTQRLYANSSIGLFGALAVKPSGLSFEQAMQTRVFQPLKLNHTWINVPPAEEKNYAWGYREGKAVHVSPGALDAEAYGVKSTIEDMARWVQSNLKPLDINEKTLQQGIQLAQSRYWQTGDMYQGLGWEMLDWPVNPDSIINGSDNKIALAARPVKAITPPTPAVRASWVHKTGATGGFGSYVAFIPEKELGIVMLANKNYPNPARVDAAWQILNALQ
#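 20 mM phosphate pH 7.0 + 0.01% (detergent screen) or 0.0001% Triton X-100; 5.3 nM AmpC reagent; cpd preinc 15 min RT; nitrocefin (800 uM stock) to start; A480 q20 s × 4 min; Activity was normalised to no-enzyme and no-compound control wells.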
# AmpC inh no detg – inhibitors of E. coli AmpC beta-lactamase without detergent | 330,000 tested, 0.52% active | AmpC nitrocefin hydrolysis, absorbance 480 nm, 0.0001% Triton | AID 485341 | Potency, µM (top dose mostly 57.1 µM), without a hit: at the top dose activity change, negative = inhibition, hits mostly inhibitors;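 further: plate controls were no compound for no effect and no enzyme for full effect; nearly all actives have a fitted effect of over 20% in size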
#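 20 mM phosphate pH 7.0 + 0.01% (detergent screen) or 0.0001% Triton X-100; 5.3 nM AmpC reagent; cpd preinc 15 min RT; nitrocefin (800 uM stock) to start; A480 q20 s × 4 min; Activity was normalised to no-enzyme and no-compound control wells.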
# Vaccinia mCherry – vaccinia inhibition (mCherry reporter). Vaccinia virus mCherry reporter infection, fluorescence. 310,000 tested, 0.63% active. Potency, µM (highest dose often 36.5 µM), without a hit: at the top dose activity change, negative = inhibition, most hits filed as inhibitors; calls by dose curve; tested in A549 cells; further: on the % scale 0 is the no-effect control and ±100 the full control effect; nearly all actives have a fitted effect of over 35% in size
# Vaccinia Venus – inhibitors of vaccinia virus (Venus reporter); Vaccinia virus Venus reporter expression, fluorescence; Potency, µM (titrated, usually from 36.5 µM), for inactives: at the top dose activity change, negative = inhibition, actives largely listed as inhibitors; 330,000 tested, 0.46% active; calls by dose curve; tested in A549 cells; further: on the % scale 0 is the no-effect control and ±100 the full control effect; nearly all actives have a fitted effect of over 30% in size
# SARS PLP yeast – SARS-CoV PLP inhibition in yeast; S. cerevisiae expressing SARS-CoV PLpro, growth rescue; Potency, µM (series often up to 32.9 µM), for inactives: top-dose activity, positive = growth rescue, usual class: activators; 330,000 tested, 0.19% active; AID 485353; calls by dose curve; further: 0% is about no effect; nearly all actives have a fitted effect of over 55% in size
# Numbers without * were called inactive; i = inactive; ? = inconclusive; · = no result shown; ! = not active in a repeat. Only some compounds are listed: those with a hit (about 1.3% of all), similar ones and a draw of the others. Unless noted, the call rests on the fitted dose curve; in most records, active means well fitted curve in the direction sought with a large enough effect; inconclusive means small, poorly fitted or top-dose-only effect, or another doubt; inactive means no such curve, though single readings can be large; an effect the other way counts as inactive or inconclusive. Potency means the concentration at half of the fitted maximal effect.
SMILES,AmpC inh detg,AmpC inh no detg,Vaccinia mCherry,Vaccinia Venus,SARS PLP yeast
Cc1cccc2nc(CNC(=O)CN3Cc4cc(Cl)ccc4OC(C)C3)cn12 (configuration not stated),·,·,-11%,0%,·
NCC12CC3CC(C1)CC(c1ccc(Br)cc1)(C3)C2,-5%,18%,?,22µM*,-6%
Cc1ccc2[nH]c3c(N4CCc5ccccc5C4)ncnc3c2c1,-8%,-40%,?,?,-2%
CCC1(C2CCN(C(=O)c3cc(C)cc(C)c3)CC2)NC(=O)N(CCc2scnc2C)C1=O (configuration not stated),·,·,-22%,-7%,·
CC(C)C(NS(C)(=O)=O)c1nnc2n1CCN(Cc1ccc3cccnc3c1)CC2 (configuration not stated),·,·,-5%,-1%,·
CCCCOc1ccc(Br)cc1/C(C)=N/NC1=NCCN1,3%,41%,·,6.3µM*,-41%
COC(=O)c1c(OCCN2CCCCC2)cc(=O)n2c1CCN(Cc1cccc3nccnc13)CC2,·,·,i,-15%,·
CSc1nnc(CNC(=O)c2cccc3ccccc23)n1-c1ccccc1C,·,·,-6%,1%,·
Cc1oc(-c2ccccc2NC(=O)C2CCCO2)nc1CNC(=O)c1[nH]c2c(C)ccc(C)c2c1C (configuration not stated),·,·,-9%,-14%,·
CCOC(=O)c1ccc(NC(=O)CSc2nc(-c3ccc(OC)cc3)cc(C(F)(F)F)c2C#N)cc1,23%,·,-3%,-9%,·
Cc1nc(NCc2ccc3nsnc3c2)sc1-c1ccn(C)n1,·,·,-21%,-17%,·
Cc1cc(O)c(C(=O)/C=C/c2ccccc2Br)c(=O)o1,-15%,13µM*,i,6%,-2%
CCOc1ccc(/C=C/C(=O)c2c(O)cc(C)oc2=O)cc1,-1%,-56%,20%,22%,7%
CC1CC(C)CN(c2ccc(C(=O)NCc3ccc4c(c3)OCO4)cc2[N+](=O)[O-])C1 (configuration not stated),-4%,3.2µM*,-8%,-3%,12%
CC(=O)c1ccc(NC(=O)c2cnn3c2NC(=C2CC2)C=C3C(F)F)cc1,·,·,-5%,-16%,·
CCOC(=O)c1cc2nc(-c3ccco3)cc(C(F)(F)F)n2n1,-9%,-7%,·,1%,9%
O=C1CC(CC(=O)N2CC3CCCC2C3)(c2cccc(F)c2)C(=O)N1Cc1cccnc1 (configuration not stated),·,·,-9%,-1%,·
OC(CNCc1ccccc1)Cn1ccc2ccccc21 (configuration not stated),1%,18µM*,·,·,10%
O=C(N/N=C/c1cccc([N+](=O)[O-])c1)C1COc2ccccc2O1 (configuration not stated),0%,-29%,0%,-14%,-6%
COc1ccccc1N1CCN(C(=O)c2ccc3nc(-c4ccco4)c(-c4ccco4)nc3c2)CC1,2%,175%,11µM*,?,15%
O=[N+]([O-])c1ccccc1NC(=S)N/N=C/c1ccc(O)c(O)c1,-2%,4.5µM*,?,-6%,0%
CO[C@H]1[C@H](NC(=O)c2ccco2)c2ccccc2C12CCN(Cc1ccc3cccc(F)c3n1)CC2,·,·,-12%,-6%,·
COc1ccc(C2=CC(=O)C=CC2=O)cc1,?,32µM*,·,·,-5%
S=c1[nH]nc(-c2cccs2)n1/N=C/c1cn(-c2ccccc2)nc1-c1ccccc1,-6%,4µM*,-22%,-16%,2%
COc1ccc(-c2cc(CNC(C)=O)on2)cc1,-5%,-3%,·,-7%,2%
SMILES,AmpC inh detg,AmpC inh no detg,Vaccinia mCherry,Vaccinia Venus,SARS PLP yeast
COc1ccc(CNC(=O)N2CCc3nc(Nc4cc(OC)c(OC)c(OC)c4)ncc3C2)cc1,·,·,12%,-26%,·
C=CCC[C@H](Cc1ccc(F)cc1)C(=O)OC[C@H](Cc1c[nH]c2ccccc12)NC(=O)[C@H](CC=C)CC(=O)N(CCO)Cc1ccccc1,·,10%,?,22µM*,2%
OC1(c2cccnc2)CCN(Cc2ccc3c(c2)CN(Cc2cc(F)ccc2F)CCO3)CC1,·,·,-16%,-3%,·
Cc1onc(-c2c(Cl)cccc2Cl)c1C(=O)N[C@@H]1C(=O)N2[C@@H]1SC(C)(C)[C@@H]2C(=O)O,0.045µM*,0.1µM*!,-5%,-14%,1%
Cc1ccnc(NS(=O)(=O)c2ccc(NC(=O)c3ccc(S(=O)(=O)N4CC(C)OC(C)C4)cc3)cc2)n1 (configuration not stated),-3%,32µM*,-10%,-6%,12%
c1ccc(C2(NC3=NCCO3)CCCCC2)cc1,·,·,?,4µM*,·
CCCn1cnc2c(N)c(C)c(C)cc21,6%,0.32µM*,·,·,-4%
CCc1ccc(NC(=O)Cn2c(=O)n(CCCC(=O)NCc3ccccc3OC)c(=O)c3ccccc32)cc1,-5%,·,-16%,-11%,·
O=C(Nc1cccc(-n2cnnn2)c1)c1ccoc1COc1ccc(Cl)cc1,-10%,7.1µM*,·,·,-1%
COc1ccc(NC(=O)Cc2csc(NC(=O)Nc3ccccc3OC)n2)cc1,·,·,-9%,-21%,·
O=C1CCCC2=C1C(c1cccs1)Nc1ccc3ncccc3c12 (configuration not stated),4%,-40%,·,·,0%
C=CC(=O)Nc1cccc(N(C)c2ccnc(Nc3ccc(N4CCN(C)CC4)cc3)n2)c1,·,·,?,4.5µM*,·
Cc1sc2ccccc2[n+]1C,·,·,-15%,1%,·
CC(C)(O)C#Cc1ccc(CN2CCc3nnc(CNC(=O)c4cccc(F)c4)n3CC2)cc1,·,·,-1%,1%,·
COc1cccc(CNc2ncnc3sc(C(=O)N4CC5CCC4C5)c(C)c23)c1OC (configuration not stated),·,·,-22%,-15%,·
Cc1ccc(C(=O)/C=C/c2ccc(F)cc2)o1,-14%,-11%,-19%,?,-17%
CCC(C(=O)Nc1cc(C)ccc1C)n1c(=O)c(C(F)(F)F)nc2ccccc21 (configuration not stated),-1%,·,-3%,-7%,·
COc1ccc(-c2cc(C(=O)Nc3cc(OC)cc(C(=O)Nc4cccc(C(F)(F)F)c4)c3)[nH]n2)cc1,-2%,28µM*,-7%,?,-3%
CC(NNC(=S)N1CCCCCC1)c1ccc2ccccc2n1 (configuration not stated),·,·,5.6µM*,-25%,·
COc1ccccc1CCNC(=O)C1CCN(c2nnc(C)c3c(C)n(-c4ccc(C)cc4)nc23)CC1,-4%,111%,14µM*,10µM*,1%
Cc1[nH]c2ccccc2c(=O)c1C(=O)/C=C/c1ccccc1,5%,-37%,3.2µM*,?,-3%
CC(C)N1CCC2(CC1)N=C(c1ccc3c(c1)OCO3)CC(c1cc(Cl)ccc1O)N2 (configuration not stated),-5%,18µM*,·,-29%,-30%
CC(NC1=CC(=O)c2cccnc2C1=O)C(O)c1ccccc1 (configuration not stated),·,·,?,10µM*,·
O=C(NCc1nnc2n1CCN(Cc1ccnc3ccccc13)CC2)c1cccc(F)c1,·,·,-13%,-14%,·
CN(C)c1ccc(C=c2c3ccccc3n3c2c2c([n+]3C)CCCC2)cc1,·,·,3.2µM*,6.3µM*,·
